The results in this text go back to PubChem BioAssay (EPA / NIEHS).

The structures appear in SMILES notation. Values joined by “and” are separate entries in the source; they are usually repeats but may differ in a detail not shown here. Equal values may be shown once. More than one record can exist for a structure, and the calls need not agree. Active and inactive are the calls of the source. Rule for the calls: active = hit-call score of the fitted dose curve at least 0.9, where 1 is the maximum; inactive = score below 0.9.

The AC50 is the concentration giving half of the maximal activity seen.

Read-out in assay [1]: Collagen IV, COL4A1 (gene 1282)
Kind of assay: BSK_MyoF_CollagenIV: BioMAP Diversity Plus: MyoF Assay for Collagen IV Biomarker Activity (AID 2284247). Particulars: primary human lung fibroblasts. The method, boiled down:
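Lung fibroblasts (human primary) treated with chemicals were assayed after 24 h for Collagen IV using an ELISA, with DMSO serving as negative control and baseline for a positive-direction fit.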

Read-out in assay [2]: Monokine induced gamma interferon (MIG), CXCL9 (gene 4283)
The assay is described as follows: BSK_KF3CT_MIG: BioMAP Diversity Plus: KF3CT Assay for Monokine induced gamma interferon (MIG) Biomarker Activity (AID 2284248). Particulars: primary human keratinocytes with fibroblasts. Put shortly:
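ELISA read-out of MIG after 24 h chemical exposure of human skin primary co-culture (keratinocytes, foreskin fibroblasts). Gain of signal relative to DMSO negative control was analysed.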

Read-out in assay [3]: Vascular cell adhesion molecule 1 (VCAM1), VCAM1 (gene 7412)
The assay is described as follows: BSK_BF4T_VCAM1: BioMAP Diversity Plus: BF4T Assay for Vascular cell adhesion molecule 1 (VCAM1) Biomarker Activity (AID 2284249). Particulars: primary human bronchial epithelial cells with fibroblasts. The method, boiled down:
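Cell-surface VCAM-1 quantified by ELISA after 24 h chemical exposure of human bronchial epithelial/dermal fibroblast co-cultures, with SRB staining in parallel wells for cytotoxicity; DMSO baseline, positive-direction fitting.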

Read-out in assay [4]: Collagen I, COL1A1 (gene 1277)
Kind of assay: BSK_hDFCGF_CollagenI: BioMAP Diversity Plus: hDFCGF Assay for Collagen I Biomarker Activity (AID 2284250). The settings on record: primary human foreskin fibroblasts. Put shortly:
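Readout: Collagen I by ELISA after 24 h compound treatment of primary human foreskin fibroblasts. Endpoint analysed for increases relative to DMSO; total protein by SRB in parallel wells flagged cytotoxicity.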

Read-out in assay [5]: Interferon-inducible T-cell alpha chemoattractant (ITAC), CXCL11 (gene 6373)
The assay is described as follows: BSK_hDFCGF_ITAC: BioMAP Diversity Plus: hDFCGF Assay for Interferon-inducible T-cell alpha chemoattractant (ITAC) Biomarker Activity (AID 2284251). Particulars: primary human foreskin fibroblasts. Put shortly:
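I-TAC levels were read by ELISA on human dermal foreskin fibroblast primary cultures 24 h after dosing, analysed against DMSO in the positive direction. Cytotoxicity was assessed alongside by sulforhodamine B total-protein staining.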

Read-out in assay [6]: Plasminogen activator inhibitor-1 (PAI1), SERPINE1 (gene 5054)
Kind of assay: BSK_KF3CT_PAI1: BioMAP Diversity Plus: KF3CT Assay for Plasminogen activator inhibitor-1 (PAI1) Biomarker Activity (AID 2284252). Particulars: primary human keratinocytes with fibroblasts. The method, boiled down:
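In this co-culture of primary human keratinocytes and foreskin fibroblasts, PAI-1 was measured by ELISA at 24 h and fitted upward from DMSO.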

Read-out in assay [7]: Monocyte Chemoattractant Protein-1 (MCP1), CCL2 (gene 6347)
Kind of assay: BSK_IMphg_MCP1: BioMAP Diversity Plus: IMphg Assay for Monocyte Chemoattractant Protein-1 (MCP1) Biomarker Activity (AID 2284253). The settings on record: primary human endothelial cells with macrophages. Put shortly: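 ELISA readout of MCP-1 at 24 hours in IMphg co-cultures of venular endothelial cells and macrophages, normalised to DMSO; parallel cultures stained with sulforhodamine B for overt cytotoxicity.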

Read-out in assay [8]: Interleukin-8 (IL8), CXCL8 (gene 3576)
The assay is described as follows: BSK_KF3CT_IL8: BioMAP Diversity Plus: KF3CT Assay for Interleukin-8 (IL8) Biomarker Activity (AID 2284254). The settings on record: primary human keratinocytes with fibroblasts. Put shortly:
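IL-8 read-out: ELISA, 24 h post-dose, human skin primary co-culture (keratinocytes + foreskin fibroblasts). DMSO = baseline; positive-direction fit.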

Read-out in assay [9]: Macrophage Inflammatory Protein-1 Alpha (MIP1a), CCL3 (gene 6348)
The assay is described as follows: BSK_IMphg_MIP1a: BioMAP Diversity Plus: IMphg Assay for Macrophage Inflammatory Protein-1 Alpha (MIP1a) Biomarker Activity (AID 2284255). Particulars: primary human endothelial cells with macrophages. The method, boiled down: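 MIP-1a protein levels were quantified by ELISA after 24 h treatment of human endothelial cell–macrophage co-cultures, compared with DMSO. Parallel cultures were fixed with TCA and stained with 0.1% SRB to gauge overt cytotoxicity.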

Read-out in assay [10]: Plasminogen activator inhibitor-1 (PAI1), SERPINE1 (gene 5054)
Kind of assay: BSK_MyoF_PAI1: BioMAP Diversity Plus: MyoF Assay for Plasminogen activator inhibitor-1 (PAI1) Biomarker Activity (AID 2284256).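 For outcome: PAI-1 protein level measured by ELISA in fibroblast cultures; PAI-1 read 24 h after compound addition.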 The settings on record: primary human lung fibroblasts. Put shortly:
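MyoF lung fibroblasts, human primary; compound 24 h; PAI-1 ELISA; positive-direction fit vs DMSO baseline; parallel SRB total-protein staining for cytotoxicity.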

Turning to `O=C(O)C(F)(F)C(F)(F)C(F)(F)C(F)(F)C(F)(F)C(F)(F)C(F)(F)C(F)(F)Cl`, the AC50 in [1] was 7.89 µM (active); in [2] it was 45.7 µM (active) and 54.2 µM (active); in assay [3], 7.26 µM (active); in [5] it was 29 µM (active) and 36.7 µM (active); in [6], 32.8 µM (active) and 37.8 µM (active); in assay [7], 48.6 µM (active). Also, the half-maximal activity concentration (AC50) in assay [8] is 55.2 µM (active) and 45.8 µM (active); in assay [9], 37.3 µM (active); in assay [10] it was 48.2 µM (active) and 48.5 µM (active). Also, the outcome in assay [1], in [3], in assay [4] and in [9] was inactive.
For `C=C(C)C(=O)OCCC(F)(F)C(F)(F)C(F)(F)C(F)(F)C(F)(C(F)(F)F)C(F)(F)F`, the outcome in assay [1], in assay [2], in assay [3], in assay [4], in [6] and in assay [7] was inactive. For the same molecule, the result in assay [8], in [9] and in assay [10] was inactive.
On to `COC(=O)CCC(F)(F)C(F)(F)C(F)(F)C(F)(F)F`, for which the outcome in [1], in assay [2], in assay [3], in assay [4], in assay [5] and in assay [6] was inactive. Further, the result in assay [7], in assay [8], in assay [9] and in assay [10] was inactive.
With `O=C(O)C(F)(F)C(F)(F)C(F)F`, the result in assay [1], in assay [2], in assay [3], in assay [4], in [5] and in assay [6] was inactive. Further, the outcome in assay [7], in assay [8], in [9] and in assay [10] was inactive.
Take `O=C(O)C(F)(F)C(F)(F)F`: the outcome in [1], in assay [2], in assay [3], in assay [4], in assay [5] and in [6] was inactive. Also, the outcome in [7], in assay [8], in [9] and in assay [10] was inactive.
With `FC(F)(I)C(F)(F)C(F)(F)C(F)(F)I`, the AC50 in assay [1] was 50.6 µM (active) and 50.7 µM (active) and 51.6 µM (active); in [2] it was 58.1 µM (active) and 47.2 µM (active) and 51.6 µM (active); in assay [3], 41.5 µM (active) and 47 µM (active) and 30 µM (active); in assay [6], 52.5 µM (active) and 47 µM (active) and 54.9 µM (active); in [8], 45.8 µM (active) and 47.4 µM (active); in [10], 55.6 µM (active) and 46 µM (active) and 56.7 µM (active). For the same molecule, the outcome in assay [4], in assay [7], in assay [8] and in assay [9] was inactive.
With `FC(F)(Br)C(F)(F)C(F)(F)C(F)(F)C(F)(F)C(F)(F)Br`, the outcome in assay [1], in assay [2], in [3], in [4], in assay [5] and in assay [6] was inactive. The outcome in [7], in [8], in assay [9] and in [10] was inactive. Further, the concentration at half-maximal activity (AC50) in [8] is 30 µM (active).
For `O=C(O)C(F)(F)C(F)(F)C(F)(F)C(F)(F)C(F)(F)C(F)(F)C(F)(F)C(F)(F)C(F)(F)C(F)(F)C(F)(F)C(F)(F)F`, the result in assay [1], in [2], in assay [3], in [4], in assay [6] and in assay [7] was inactive. The result in assay [8], in assay [9] and in [10] was inactive. The AC50 in assay [2] is 20.5 µM (active).
Take `CCO[Si](CCC(F)(F)C(F)(F)C(F)(F)C(F)(F)C(F)(F)C(F)(F)F)(OCC)OCC`: the result in assay [1], in assay [2], in [3], in assay [4], in assay [5] and in [6] was inactive. The result in [7], in assay [8], in assay [9] and in assay [10] was inactive.
As to `O=C(O)C=C(C(F)(F)F)C(F)(F)F`, the outcome in assay [1], in assay [2], in assay [3], in assay [4], in [6] and in assay [7] was inactive. Also, the result in assay [8], in assay [9] and in assay [10] was inactive. In [7], the AC50 is 42.6 µM (active).
Turning to `C=CC(F)(F)C(F)(F)C(F)(F)C(F)(F)C(F)(F)C(F)(F)C(F)(F)C(F)(F)C=C`, the result in assay [1], in assay [2], in [3], in assay [4], in assay [5] and in assay [6] was inactive. For the same molecule, the outcome in assay [7], in [8], in assay [9] and in [10] was inactive.
With `OCCCC(F)(F)C(F)(F)C(F)(F)C(F)(F)C(F)(F)C(F)(F)C(F)(F)F`, the AC50 in assay [1] was 49.5 µM (active) and 48.3 µM (active); in assay [2] it was 25.7 µM (active) and 54.8 µM (active); in assay [3], 38.1 µM (active) and 42.2 µM (active); in assay [4] it was 15.8 µM (active) and 7.13 µM (active); in assay [5], 13 µM (active) and 11.8 µM (active); in assay [6] it was 21.7 µM (active) and 46.1 µM (active). Moreover, the AC50 is 52 µM (active) and 24.2 µM (active) in assay [7]; 49.3 µM (active) and 46.4 µM (active) in assay [8]; 37.5 µM (active) in [9]; 51.2 µM (active) and 52.2 µM (active) in assay [10]. Also, the result in assay [9] was inactive.
For `OCC(F)(F)C(F)(F)C(F)(F)C(F)(F)C(F)(F)C(F)(F)F`, the result in assay [1], in assay [2], in assay [3], in assay [4], in assay [6] and in assay [7] was inactive. In addition, the outcome in assay [8], in assay [9] and in [10] was inactive.
As for `C=C(C)C(=O)OCC(F)(F)C(F)(F)C(F)(F)F`, the outcome in assay [1], in assay [2], in assay [3], in [4], in assay [6] and in assay [7] was inactive. For the same molecule, the result in assay [8], in [9] and in [10] was inactive.
In the case of `O=C(O)C(F)(F)C(F)(F)C(F)(F)C(F)(F)C(F)(F)C(F)(F)C(F)(F)C(F)(F)C(F)(F)C(F)(F)C(F)(F)C(F)(F)C(F)(F)F`, the result in [1], in assay [2], in [3], in assay [4], in assay [6] and in assay [7] was inactive. Moreover, the outcome in assay [8], in assay [9] and in [10] was inactive.
